Screening results as filed in PubChem BioAssay.
Lassa entry inh – blocks Lassa virus binding to or entry into cells; Lassa virus pseudotype entry inhibition, cell reporter; Potency, µM (top dose mostly 37.9 µM), inactives show top-dose activity change, negative = inhibition, actives largely listed as inhibitors; actives 1.2% (n = 300,000); AID 540256; calls by dose curve; tested in HEK293 cells; also: potency is read from the fitted curve at half-maximal effect; nearly all actives have a fitted effect of over 50% in size
VACV mCherry inh – vaccinia inhibition (mCherry reporter); Vaccinia virus mCherry reporter infection, fluorescence; Potency, µM (doses to about 36.5 µM), without a hit: at the top dose activity change, negative = inhibition, most hits filed as inhibitors; actives 0.63% (n = 310,000); AID 720579; calls by dose curve; tested in A549 cells; also: potency is read from the fitted curve at half-maximal effect; nearly all actives have a fitted effect of over 35% in size
HCV inh – inhibitors of hepatitis C virus infection; Huh7.5.1 HCVcc-Cre infection, luciferase reporter, 44 h; Potency, µM (highest dose often 41.8 µM), for the others: top-dose activity change, negative = inhibition, actives largely listed as inhibitors; actives 3.4% (n = 340,000); active = well fitted inhibition curve with a large enough effect; inconclusive = small, poorly fitted or top-dose-only effect, or another doubt; inactive = no such curve, though single readings can be large or run the other way; also: potency is read from the fitted curve at half-maximal effect
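Seed cells (1,000/well) for 4 h; treat with compound and infect with HCVcc-Cre, moi about 0.5. Incubate 44 h, then detect luciferase activity.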
MARV entry inh – Marburg virus entry inhibition | Potency, µM (series often up to 37.8 µM), for inactives: at the highest dose activity change, negative = inhibition, actives largely listed as inhibitors | AID 540276 | Marburg virus pseudotyped entry inhibition, cell reporter | actives 1.8% (n = 300,000); calls by dose curve; tested in HEK293 cells; also: potency is read from the fitted curve at half-maximal effect
HCMV antiviral – blocks human cytomegalovirus replication | activity change, negative = inhibition, % at 57.5 µM | AID 1259415 | HFF cells, HCMV-luciferase reporter, 72 h; active compounds read low | actives 4.5% (n = 410,000); in the data active = activity change below about -60%; inconclusive = no clear call, values can overlap the other calls; inactive = above about -39%
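Human foreskin fibroblasts infected with luciferase-reporter HCMV at MOI 1 PFU/cell, compounds at two doses. Luciferase measured 72 h post infection; normalized to buffer-only basal and Salinomycin (10uM) controls.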
Vaccinia Venus – inhibitors of vaccinia virus (Venus reporter); Vaccinia virus Venus reporter expression, fluorescence; Potency, µM (top dose mostly 36.5 µM), for the others: top-dose activity change, negative = inhibition, actives largely listed as inhibitors; actives 0.46% (n = 330,000); calls by dose curve; tested in A549 cells; also: potency is read from the fitted curve at half-maximal effect; nearly all actives have a fitted effect of over 30% in size
Active calls of the source: *; [ ] = another dose, or the depositor's remark. Sampled rows, rich in hits. Any-hit rate of the full collection: about 7.8%. % is scaled to controls: 0 for no effect and ±100 for the full control effect.

Results for COc1ccccc1CNC(=O)c1cc2cccc3c2n1CCS3 ?
Lassa entry inh: inconclusive; VACV mCherry inh: -3%; HCMV antiviral: inconclusive; Vaccinia Venus: -1%

Results for O=C(O)CC1S/C(=N\N=C2CCCCCCC2)N(c2ccccc2)C1=O (centres undefined) ?
Lassa entry inh: 12%; VACV mCherry inh: 2%; HCV inh: 11%; MARV entry inh: -12%[46.1 µM]; HCMV antiviral: -104*; Vaccinia Venus: -6%

Results for O=C(c1ccc(F)cc1)N1CC(=O)N2[C@@H](CO)[C@@H](c3ccc(Br)cc3)[C@@H]2C1 ?
HCMV antiviral: -1

Results for CCN(CC)S(=O)(=O)c1cc(NC(=S)NC(=O)C2CCCC2)ccc1C ?
HCV inh: 3.2µM*; HCMV antiviral: -72*

Results for Cc1ccccc1Nc1cc2ccccc2c(=O)[nH]1 ?
Lassa entry inh: 14%; HCV inh: -24%; MARV entry inh: -19%[46.1 µM]; Vaccinia Venus: 10µM*

How did CCOC(=O)N1CCC(NC(=O)C2CCCN(Cc3nc(-c4cccc(C)c4)oc3C)C2)CC1 (centres undefined) do in these assays?
Lassa entry inh: inconclusive; VACV mCherry inh: -27%; HCV inh: inconclusive; MARV entry inh: inconclusive; HCMV antiviral: -73*; Vaccinia Venus: -14%

Results for Cc1ccc(S(=O)(=O)Nc2ccc(O)c(Sc3ncn[nH]3)c2)cc1 ?
Lassa entry inh: 18%[46.1 µM]; VACV mCherry inh: inconclusive; HCV inh: 13%; MARV entry inh: 11%; HCMV antiviral: -3; Vaccinia Venus: -7%

Results for O=C(NCc1c(-n2cccc2)sc2c1CCCC2)Nc1cccc(C(F)(F)F)c1 ?
Lassa entry inh: 23%[46.1 µM]; VACV mCherry inh: inconclusive; MARV entry inh: 19%[46.1 µM]; HCMV antiviral: -73*; Vaccinia Venus: inconclusive

Results for CCOc1ccccc1CNC(=O)CCCc1cn(C)c2ccccc12 ?
Lassa entry inh: -16%; VACV mCherry inh: -25%; HCV inh: 0%[8.37 µM]; MARV entry inh: -5%; HCMV antiviral: -21; Vaccinia Venus: -24%

What do the screens show for `CN1/C(=C\C(=O)Nc2ccc(Br)cc2)C(C)(C)c2ccccc21`?
Lassa entry inh: inconclusive; VACV mCherry inh: -4%; HCV inh: -33%; MARV entry inh: 0%; HCMV antiviral: 9; Vaccinia Venus: -20%

Results for CC(CCN1CCCc2nc(C)c(C)cc21)=NO[C@H](C)c1cn([C@@H]2COC[C@@H]2O)nn1 ?
Lassa entry inh: inconclusive; MARV entry inh: 7%[14.2 µM]

How did Cc1ccc(CNC(=O)COCc2cc(-c3cccs3)on2)cc1 do in these assays?
Lassa entry inh: inconclusive; VACV mCherry inh: -15%; HCMV antiviral: 4; Vaccinia Venus: -11%

What do the screens show for `CCOc1ccc(S(=O)(=O)N(CC)CC)cc1N`?
Lassa entry inh: 7%; HCV inh: 10%; MARV entry inh: 19%; HCMV antiviral: -81*

What do the screens show for `O=C(NC1CCCCC1)c1cc(Nc2cccc(C(F)(F)F)c2)nc2ccccc12`?
Lassa entry inh: inconclusive; VACV mCherry inh: -6%; HCMV antiviral: 5; Vaccinia Venus: 5%

How did O=C(N/N=C/c1ccccn1)c1ccccc1 do in these assays?
Lassa entry inh: inconclusive; VACV mCherry inh: inconclusive; HCV inh: 8%; MARV entry inh: inconclusive; HCMV antiviral: 30; Vaccinia Venus: 6%

How did COc1cc2c(OC(C)=O)c3c(c(-c4ccc5c(c4)OCO5)c2cc1OC)C(=O)OC3 do in these assays?
VACV mCherry inh: inconclusive; HCV inh: inconclusive; HCMV antiviral: -93*; Vaccinia Venus: inconclusive

What do the screens show for `CCN(CCCNC(=O)c1cc2c(=O)[nH]c3ccc(C)cc3c2s1)Cc1ccccc1`?
Lassa entry inh: inconclusive; VACV mCherry inh: inconclusive; MARV entry inh: 11µM*; HCMV antiviral: -106*; Vaccinia Venus: inconclusive

How did Cc1ccc(S(=O)(=O)N(CC(=O)N2CCC(C)CC2)Cc2ccccc2F)cc1 do in these assays?
Lassa entry inh: inconclusive; HCV inh: 0%; MARV entry inh: inconclusive; HCMV antiviral: -63*

What do the screens show for `Cc1ccc(-c2csc(NC(=O)c3ccc(Br)cc3)c2C(=O)O)cc1`?
Lassa entry inh: inconclusive; VACV mCherry inh: inactive; HCV inh: 0%; MARV entry inh: 1.3µM*; HCMV antiviral: -95*; Vaccinia Venus: 0%

Results for CCc1ccc(NC(=O)c2ccc3c(=O)n4c(nc3c2)CCCCC4)cc1 ?
VACV mCherry inh: -6%[7.34 µM]; HCV inh: 10µM*; HCMV antiviral: -38; Vaccinia Venus: -4%[7.34 µM]

How did CCN(CC(=O)NCc1ccc(F)cc1)S(=O)(=O)c1ccc(C)cc1 do in these assays?
HCV inh: -10%; HCMV antiviral: inconclusive

What do the screens show for `COc1ccc(CSc2nnnn2-c2ccccc2)cc1`?
Lassa entry inh: inconclusive; HCV inh: -13%; MARV entry inh: -5%; HCMV antiviral: -19; Vaccinia Venus: -19%

Results for Cc1cc(C)n2nc(/C(C#N)=C/c3ccccn3)c(C#N)c2n1 ?
Lassa entry inh: 10µM*; VACV mCherry inh: inconclusive; HCV inh: -23%; MARV entry inh: inconclusive; HCMV antiviral: 7; Vaccinia Venus: 16%

Results for O=C(/C=C/c1ccccc1Cl)Nc1ccc2c(c1)C(=O)NC2=O ?
VACV mCherry inh: inactive; HCV inh: inconclusive; HCMV antiviral: 8; Vaccinia Venus: -20%

Results for CC(=O)N1c2ccc(S(=O)(=O)N3CCN(c4ccc(C)cc4C)CC3)cc2CC1C (centres undefined) ?
Lassa entry inh: -10%[46.1 µM]; VACV mCherry inh: inconclusive; HCMV antiviral: inconclusive; Vaccinia Venus: -27%

How did CC(=O)C1C(N2CC2)CC2C3CCC4=CC(=O)CCC4(C)C3CCC21C (centres undefined) do in these assays?
Lassa entry inh: inconclusive; VACV mCherry inh: -17%; HCV inh: 0.56µM*; MARV entry inh: inconclusive; HCMV antiviral: -63*; Vaccinia Venus: inconclusive

How did CCCCn1c(=O)nc2n(-c3ccc(F)cc3)c3ccccc3cc-2c1=O do in these assays?
Lassa entry inh: -1%[46.1 µM]; VACV mCherry inh: 2%; HCMV antiviral: -4; Vaccinia Venus: 7%

What do the screens show for `Cc1ccc(Nc2c(-c3ccccn3)nc3ccc(C)cn23)cc1`?
HCV inh: inconclusive; HCMV antiviral: 0

How did COCc1nnc(NC(=O)c2sc3ccccc3c2Cl)s1 do in these assays?
Lassa entry inh: -19%; HCV inh: 4%; MARV entry inh: 10%; HCMV antiviral: 45

Results for Cc1ccc2cc(CN(CC3CCCO3)C(=S)Nc3ccccc3)c(=O)[nH]c2c1C (centres undefined) ?
Lassa entry inh: inconclusive; VACV mCherry inh: inconclusive; HCV inh: inconclusive; MARV entry inh: inconclusive; HCMV antiviral: -62*; Vaccinia Venus: -17%
